From PubChem BioAssay (NCATS)
Several values for one entry are separate records, joined by “and”; a condition that tells them apart may be missing. Equal entries are not always repeated. Results filed as inconclusive are left out. A number with no mark means an inactive call. Calls follow the shape of the dose curve; as a rule, active = well fitted inhibition curve with a large enough effect; inconclusive = small, poorly fitted or top-dose-only effect; inactive = flat fitted curve, though single readings scatter.

Experiment: Drug repurposing screens with cells derived from glioblastoma tumor samples (AID 1345199); also: nearly all actives have a fitted effect of over 40% in size
Conditions: GBM patient neurospheres viability, ATP luminescence, 48 h; at 45.9 µM (top of the series); tumour line D
Method in brief: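 Primary testing used CD133+ neurospheres from four GBM patients, seven concentrations, 48 h exposure and ATP-based viability; confirmation added three slower-growing patient lines.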
% is scaled to controls: 0 for no effect and ±100 for the full control effect.

With `COc1ccc(Cl)cc1C(=O)NCCc1ccc(S(=O)(=O)NC(=O)NC2CCCCC2)cc1` as the molecule, how does the activity, negative = cell killing read?
Its activity, negative = cell killing is -17.4%.

With `COc1ccc2cc1Oc1cc3c(cc1OC)CC[N+](C)(C)[C@H]3Cc1ccc(cc1)Oc1c(OC)c(OC)cc3c1[C@@H](C2)[N+](C)(C)CC3` as the molecule, how does the activity, negative = cell killing read?
The activity, negative = cell killing was -5.75%.

With `CC[C@@]1(c2ccccc2)NC(=O)N(C)C1=O` as the molecule, how does the activity, negative = cell killing read?
Its activity, negative = cell killing is -9.17%.

For `O=C1O[C@H]([C@@H](O)CO)C(O)=C1O`, which activity, negative = cell killing is on record?
The activity, negative = cell killing was -12.1% and -20.9%.

Which activity, negative = cell killing does the source give for `Cc1cccc(Nc2cc(Cl)nc(SCC(=O)O)n2)c1C` here?
The activity, negative = cell killing was -15.1%.

With `Cc1cc2nc3c(=O)[nH]c(=O)nc-3n(C[C@H](O)[C@H](O)[C@H](O)CO)c2cc1C` as the molecule, how does the activity, negative = cell killing read?
Its activity, negative = cell killing is -1.31% and -6.94%.

For `O=c1cc[nH]c(=S)[nH]1`, which activity, negative = cell killing is on record?
The activity, negative = cell killing was -10.9%.

Which activity, negative = cell killing does the source give for `COc1cc(C)c(Cc2cnc(N)nc2N)cc1OC` here?
Its activity, negative = cell killing is -19.5%.

For `CCCOC(=O)c1ccccc1`, which activity, negative = cell killing is on record?
Its activity, negative = cell killing is 1.56%.

Which activity, negative = cell killing does the source give for `CN1[C@@H]2CC[C@H]1CC(OC(=O)C(O)c1ccccc1)C2` (stereo not given in full) here?
Its activity, negative = cell killing is -19% and -5.08% and -5.73%.

For `C[C@@H](O)[C@H](N)C(=O)O`, which activity, negative = cell killing is on record?
Its activity, negative = cell killing is -16.8%.

Which activity, negative = cell killing does the source give for `NC(=O)N/N=C/c1ccc([N+](=O)[O-])o1` here?
Its activity, negative = cell killing is -11.8%.

Which activity, negative = cell killing does the source give for `CC(C)(O)c1ccccc1CC[C@@H](SCC1(CC(=O)O)CC1)c1cccc(/C=C/c2ccc3ccc(Cl)cc3n2)c1` here?
The activity, negative = cell killing was -14.4%.

For `Cc1ncc(COP(=O)(O)O)c(C=O)c1O`, which activity, negative = cell killing is on record?
Its activity, negative = cell killing is 0.448%.

For `O=C1NC(=O)[C@@]2(CCOc3ccc(F)cc32)N1`, which activity, negative = cell killing is on record?
The activity, negative = cell killing was 4.44%.

Which activity, negative = cell killing does the source give for `CCN(CC)C(=O)Nc1ccc(OCC(O)CNC(C)(C)C)c(C(C)=O)c1` (stereo not given) here?
The activity, negative = cell killing was 0.286%.

With `O=C(O)COc1nn(Cc2ccccc2)c2ccccc12` as the molecule, how does the activity, negative = cell killing read?
The activity, negative = cell killing was -3.69%.

With `Nc1ccc(S(=O)(=O)Nc2ccccc2)cc1` as the molecule, how does the activity, negative = cell killing read?
Its activity, negative = cell killing is -2.38%.

Which activity, negative = cell killing does the source give for `C[C@H](NC(CCc1ccccc1)C(=O)O)C(=O)N1CCC[C@H]1C(=O)O` (stereo not given in full) here?
Its activity, negative = cell killing is 1.9%.

With `O=C1NS(=O)(=O)c2ccccc21` as the molecule, how does the activity, negative = cell killing read?
The activity, negative = cell killing was -3.92%.

For `CCCCc1ncc(/C=C(\Cc2cccs2)C(=O)O)n1Cc1ccc(C(=O)O)cc1`, which activity, negative = cell killing is on record?
Its activity, negative = cell killing is 9.77%.

Which activity, negative = cell killing does the source give for `OCC(CO)N[C@H]1C[C@](O)(CO)[C@@H](O)[C@H](O)[C@H]1O` here?
The activity, negative = cell killing was 10.9%.

Which activity, negative = cell killing does the source give for `CNC(=O)Oc1ccc2c(c1)[C@]1(C)CCN(C)[C@@H]1N2C` here?
The activity, negative = cell killing was -13.4%.

With `O=C(O)CC(O)C(=O)O` (stereo not given) as the molecule, how does the activity, negative = cell killing read?
Its activity, negative = cell killing is -4.49%.

Which activity, negative = cell killing does the source give for `O=C(O)[C@@H]1CSCN1` here?
Its activity, negative = cell killing is 4.12%.

For `Nc1ccc(S(=O)(=O)Nc2nccs2)cc1`, which activity, negative = cell killing is on record?
Its activity, negative = cell killing is -5.75%.

For `CN(C)CCOC(C)(c1ccccc1)c1ccccn1` (stereo not given), which activity, negative = cell killing is on record?
The activity, negative = cell killing was -4.11%.

With `CC(O)COc1ccccc1` (stereo not given) as the molecule, how does the activity, negative = cell killing read?
Its activity, negative = cell killing is 2.5%.

For `Cc1cccc(C)c1NC(=O)CN(CC(=O)O)CC(=O)O`, which activity, negative = cell killing is on record?
Its activity, negative = cell killing is -3.71%.

For `COc1ccc2[nH]c(S(=O)Cc3ncc(C)c(OC)c3C)nc2n1` (stereo not given), which activity, negative = cell killing is on record?
Its activity, negative = cell killing is -21.6%.
